Sequences and labels used below:
B1: PhoQ; a variant is named by its letters at X, in order, P23837 (parent)
chain: MKKLLRLFFPLSLRVRFLLATAAVVLVLSLAYGMVALIGYSVSFDKTTFRLLRGESNLFYTLAKWENNKLHVELPENIDKQSPTMTLIYDENGQLLWAQRDVPWLMKMIQPDWLKSNGFHEIEADVNDTSLLLSGDHSIQQQLQEVREDDDDAEMTHSVAVNVYPATSRMPKLTIVVVDTIPVELKSSYMVWSWFIYVLSANLLLVIPLLWVAAWWSLRPIEALAKEVRELEEHNRELLNPATTRELTSLVRNLNRLLKSERERYDKYRTTLTDLTHSLKTPLXXLQXXLRSLRSEKMSVSDAEPVMLEQISRISQQIGYYLHRASMRGGTLLSRELHPVAPLLDNLTSALNKVYQRKGVNISLDISPEISFVGEQNDFVEVMGNVLDNACKYCLEFVEISARQTDEHLYIVVEDDGPGIPLSKREVIFDRGQRVDTLRPGQGVGLAVAREITEQYEGKIVAGESMLGGARMEVIFGRQHSAPKDE

This passage reports enrichment ratio results from a collection of fitness landscapes (doi:10.1126/science.1257360).

The full ranking holds about 140,000 sequences; the median of “enrichment ratio after two sorts for PhoP signalling” is about 0, and the highest 2% start at about 11. The full list was thinned out, with the highest values kept by preference.

Variants of B1 are the subject of the assay. Nature of the assay: enrichment ratio after two sorts for PhoP signalling (ratio (wild type AVST 3.29)); higher = more functional. The note with it: with PhoP (E. coli).
As to VMYM, the enrichment ratio is at most 0.25. The same measure for VVSV: at most 0.25; for RPHF: at most 0.25.

For the variant AIAI, the enrichment ratio was found to be 12.7.

In the case of WIAI, the enrichment ratio is at most 0.25. The same measure for TIYY: at most 0.25.

NMAI: the enrichment ratio was at most 0.25.

As to AKAI, the enrichment ratio stood at 5.1. Turning to KYAI, the enrichment ratio was at most 0.25. Turning to SIYY, the enrichment ratio is at most 0.25. Next, KMAI: at most 0.25; AMAI: 14.3; SIAI: 11.6.

Consider TIAI, for which the enrichment ratio was determined as 11.7. Next, TIAT: 10.2; VKNM: at most 0.25; NFFL: at most 0.25. The same measure for GWNK: at most 0.25; for RLRM: at most 0.25; for RGTH: at most 0.25. Turning to YTEG, the enrichment ratio is at most 0.25.

YVMY: the enrichment ratio was at most 0.25.

DNCH: the enrichment ratio was at most 0.25.

Regarding GTCF, the enrichment ratio stood at 1.25. Next, MCSA: at most 0.25; FSEL: at most 0.25; GNAI: 7.21. Take ANAI: the enrichment ratio is 30.1. For ANCS, the enrichment ratio amounted to 2.95. The same measure for EQHH: at most 0.25; for FQLL: 5.35; for QFLL: at most 0.25. Next, MSLT: 4.06; QPLL: at most 0.25; KSLL: at most 0.25. With YSLL, the enrichment ratio came out at 11.4. As for FSLL, the enrichment ratio came out at 13.5. The same measure for FCLL: 10.7. The same measure for TSLL: 14. Next, NSLL: 3.55; MSLL: 13.3; NRLL: at most 0.25. Regarding TRIL, the enrichment ratio was found to be 5.95. The same measure for WDTG: at most 0.25.

In the case of RKRR, the enrichment ratio is at most 0.25. Next, VQAF: at most 0.25; TDFE: at most 0.25; NRKC: at most 0.25. The same measure for KMVF: at most 0.25; for SYLL: 0.392; for SSLL: 19.9.

Take SILL: the enrichment ratio was 1.4. The same measure for TMHV: 0.946; for TMGV: 12.1; for KYGV: at most 0.25.

On to SRGV, for which the enrichment ratio is at most 0.25. For KCGV, the enrichment ratio is at most 0.25. Next, SEGV: 11.7; YTGV: at most 0.25.

On to STGV, for which the enrichment ratio worked out at 13.4. The same measure for QEGV: at most 0.25; for FHNP: at most 0.25; for WDYS: at most 0.25.

With LVGT, the enrichment ratio was at most 0.25.

Take RDTF: the enrichment ratio was at most 0.25. Next, VQAH: at most 0.25; PCAG: at most 0.25. Next, LCRQ: at most 0.25; YPYC: at most 0.25. Turning to SHQH, the enrichment ratio was at most 0.25. The same measure for TLKH: at most 0.25; for TLQH: 21.1. Next, NHQH: at most 0.25; THQH: 23.5.

Regarding KSQH, the enrichment ratio is at most 0.25. The same measure for RRNN: at most 0.25. The same measure for TVNT: 8.93.

In the case of AHNM, the enrichment ratio was 5.49. The same measure for NMYM: at most 0.25. Turning to TQPV, the enrichment ratio is at most 0.25. The same measure for MGNT: at most 0.25; for MGAT: 18.8; for QRAQ: at most 0.25.

Take MGWN: the enrichment ratio turned out to be 18.9. Next, TGAN: 2.47; MGDN: at most 0.25.

Consider MKAQ, for which the enrichment ratio was at most 0.25.

Regarding MGKR, the enrichment ratio is at most 0.25. In the case of MGLT, the enrichment ratio was 5.67. Next, MGNL: at most 0.25; MGAN: 12.6. The same measure for MGAQ: 18.9; for REVQ: at most 0.25. Next, RQWC: at most 0.25; SLFD: at most 0.25. As to VERW, the enrichment ratio was at most 0.25.

Consider LTMP, for which the enrichment ratio is at most 0.25.

For VRTD, the enrichment ratio is at most 0.25. With TDMT, the enrichment ratio was determined as 10.8. Next, QVFF: at most 0.25. The same measure for MGAI: 16.1; for MGCS: 6.13. Next, TGFN: at most 0.25. Turning to YTFN, the enrichment ratio was at most 0.25.

Take MGFN: the enrichment ratio turned out to be 11.6. Next, MGAG: 1.81; MIFN: 11.

In the case of MTFN, the enrichment ratio was 16.9. Regarding MKFN, the enrichment ratio was at most 0.25. Next, QLDR: at most 0.25; GINV: at most 0.25; SIAD: 7.06. The same measure for YITI: at most 0.25; for YTPA: at most 0.25; for PENS: at most 0.25.

SNDM: the enrichment ratio was at most 0.25.

On to YEES, for which the enrichment ratio is at most 0.25. The same measure for YECC: 56.2; for YECV: 22.8; for YECH: 6.45. For the variant FTCQ, the enrichment ratio was 7.15. Next, YEQP: at most 0.25; YECQ: 30.7; YECS: 14.8.

For YECK, the enrichment ratio is at most 0.25. Next, FTCV: 0.528; YECI: 0.32; FTCC: at most 0.25.

Regarding PGAC, the enrichment ratio is at most 0.25. Next, FIVG: at most 0.25; QDLS: at most 0.25. Consider TSLG, for which the enrichment ratio was 14.5. Turning to PSLG, the enrichment ratio is at most 0.25. SILG: the enrichment ratio came out at 8.57. Next, SRLG: at most 0.25; SSLG: 16.1; KSLG: at most 0.25. Next, YYHP: at most 0.25; DLTQ: at most 0.25. Next, ANPT: at most 0.25. Turning to IQMM, the enrichment ratio is at most 0.25. Consider ITMM, for which the enrichment ratio came out at 17.7. As to IPMM, the enrichment ratio is at most 0.25. Next, HIMM: at most 0.25; TAMM: 2.2; IGMM: 18.5. With GAMM, the enrichment ratio came out at 14.4. As for IGWM, the enrichment ratio was at most 0.25. Next, VLMM: at most 0.25; IGGM: at most 0.25. For VAMM, the enrichment ratio came out at 12.8. The same measure for VHMM: at most 0.25; for MRMA: at most 0.25.
